The values that follow come from PubChem BioAssay (EPA / NIEHS).

Structures are written as SMILES. The source made the active and inactive calls. How the source made its calls: active means hit-call score of the fitted dose curve at least 0.9, where 1 is the maximum; inactive means score below 0.9.

A short description of the experiment: ATG_PXRE_CIS: Attagene CIS-FACTORIAL HepG2 Assay for human Pregnane X Receptor Element (PXRE) (AID 2282957). To be noted: HepG2 Attagene CIS-FACTORIAL PXRE reporter, mRNA; actives raise or lower the signal. On the procedure: ATG_CIS is a cell-based, multiplexed-readout assay that uses HepG2, a human liver cell line, with measurements taken at 24 hours after chemical dosing in a 24-well plate.ATG_PXRE_CIS is one of 52 assay component(s) measured or calculated from the ATG_CIS assay. It is designed to make measurements of mRNA induction, a form of inducible reporter, as detected with fluorescence intensity signals by Reverse transcription polymerase chain reaction (RT-PCR) and Capillary electrophoresis technology.Data from the assay component ATG_PXRE_CIS was analyzed into 1 assay endpoint. This assay endpoint, ATG_PXRE_CIS, was analyzed with bidirectional fitting relative to DMSO as the negative control and baseline of activity. Using a type of inducible reporter, measures of mRNA for gain or loss-of-signal activity can be used to understand the reporter gene at the transcription factor-level as they relate to the gene NR1I2. Furthermore, this assay endpoint can be referred to as a primary readout, because this assay has produced multiple assay endpoints where this one serves a reporter gene function. To generalize the intended target to other relatable targets, this assay endpoint is annotated to the nuclear receptor intended target family, where the subfamily is non-steroidal.
Human liver HepG2 cells are transiently transfected with multiple reporter transcription units (MRTUs) in 6-well plates using FuGene 6 reagent (Roche; 3 ml FuGene/1 mg DNA). The MRTU constructs are regulated by a cis-regulating element (promoter). […] A major difference between the CIS and TRANS system is that in CIS activities of endogenous TFs are measured, whereas the TRANS assay evaluates changes in activities of exogenous, chimeric NR-Gal4 proteins. […] At the end of 24 hour incubation, total RNA was isolated using TriZol reagent (Invitrogen). The isolated RNA is then reverse-transcribed using oligo(dT) primer and Mo-MLV reverse transcriptase (Invitrogen) with DNAse I (Ambion) treatment for 30 min. The one-tenth of the produced cDNA was amplified by PCR using Taq DNA polymerase (Invitrogen) and two reporter sequence-specific primers. The PCR products were fluorescently labeled by primer extension with 6-arboxyfluorescein (6-FAM) 5'-labeled reporter sequence-specific primer (2 min at 95 C, 20 s at 68 C and 10 min at 72 C) and these products were digested with 5U of HpaI (New England Biolabs) for 2h at 37 C. The fragments were purified using Qiaquick PCR columns (Qiagen), analyzed on an ABI 3130xL genetic analyzer (Applied Biosystems) with peak positions identified by using a set of X-rhodamine (ROX)-labeled MapMarker1000 molecular weight standards (BioVentures). The raw capillary electrophoresis data was processed using Attagraph software (Attagene).
For the compound `C[Si](O[Si](C)(C)C)O[Si](C)(C)C`, the AC50 – broadly, the concentration at which the activity in the assay is half-maximal – was 13.4 µM (active).

With `O=S(=O)(O)NC1CCCCC1`, the result was inactive.

Take `CC(C)=CCCC(C)CC=O` (stereo not given): the outcome was inactive.

In the case of `CCCC/C=C\CCCCCCCCCC=O`, the call was inactive.

Regarding `CC(C)c1cccc(O)c1`, the AC50 is 28.4 µM (active).

As for `C=CCOc1nc(OCC=C)nc(OCC=C)n1`, the AC50 was 17.2 µM (active).

Take `CCOC(=O)c1ccccc1OC`: the AC50 is 54 µM (active).

For the compound `CCCCCCCCC`, the compound was classed as inactive.

As to `CNCCO`, the result was inactive.

For `C=CC(=O)OCCn1c(=O)n(CCOC(=O)C=C)c(=O)n(CCOC(=O)C=C)c1=O`, the call was inactive.

Regarding `C=C(C)C(=O)OCCOC(=O)CC(C)=O`, the compound was called inactive.

With `CC1(C)[C@H]2CC[C@]1(C)[C@H](O)C2`, the AC50 was 68.7 µM (active).

Turning to `CCCCCCOC(=O)CC`, the compound was classed as inactive.

Regarding `C=O`, the AC50 was 27.7 µM (active).

Consider `O=C(O)c1ccc(C(=O)O)cc1`, for which the outcome was inactive.

As to `CC(C)CCCCCCCOC(=O)c1ccc(C(=O)OCCCCCCCC(C)C)c(C(=O)OCCCCCCCC(C)C)c1`, the AC50 was 42.7 µM (active).

As for `CSc1nc(NC2CC2)nc(NC(C)(C)C)n1`, the concentration at half-maximal activity (AC50) was 0.911 µM (active).

For `O=C(O)c1cccc(C(F)(F)F)c1`, the outcome was inactive.

`CC(c1cc2ccccc2s1)N(O)C(N)=O` (stereo not given): the call was inactive.

In the case of `OCc1cccnc1`, the outcome was inactive.

As to `CCC(C)CCCC(C)(C)O` (stereo not given), the call was inactive.

For the compound `CC1=CC(=O)NS(=O)(=O)O1`, the AC50 is 55.8 µM (active).

In the case of `CCCCCCCCCCCCCOS(=O)(=O)O`, the compound was called inactive.

As to `CCC(=O)OCCC(C)CCC=C(C)C` (stereo not given), the AC50 is 41.1 µM (active).

As for `CC(C)(C)C(=O)c1ccccc1`, the AC50 was 53 µM (active).

On to `C=CCOC(=O)CCC1CCCCC1`, for which the compound was called inactive.

For `O=C(O)CCCCC1CCSS1` (stereo not given), the call was inactive.

Turning to `CC(C)Oc1ccccc1O`, the AC50 was 39.4 µM (active).

With `C=C(C)C(=O)O[C@H]1C[C@@H]2CC[C@@]1(C)C2(C)C`, the concentration at half-maximal activity (AC50) was 26.5 µM (active).

`CO[Si](C)(OC)c1ccccc1`: the AC50 was 2.95 µM (active).

Take `CCCC(C)C=O` (stereo not given): the compound was classed as inactive.

Regarding `CC(C)(C)NC(N)=O`, the outcome was inactive.

For `O=C(O)CCCCCCCC(=O)O`, the result was inactive.

`Fc1c(F)c(F)c(Br)c(F)c1F`: the concentration at half-maximal activity (AC50) is 46.5 µM (active).

On to `C=CC(C)(O)CCC=C(C)CCC=C(C)C` (stereo not given), for which the AC50 was 9.06 µM (active).

Turning to `COc1cc(C=O)ccc1OC(=O)C(C)C`, the result was inactive.

For the compound `CCC(=O)OCc1ccccc1`, the compound was classed as inactive.

As for `Cc1ccc(C(=O)O)o1`, the compound was called inactive.

Consider `CN(C)C(=N)N=C(N)N`, for which the call was inactive.

Turning to `FC1(F)C(F)(F)C(F)(F)C2(F)C(F)(C1(F)F)C(F)(F)C(F)(F)C1(F)C(F)(F)C(F)(F)C(F)(F)C(F)(F)C12F` (stereo not given), the half-maximal activity concentration (AC50) is 37.5 µM (active).
